PubChem BioAssay (EPA / NIEHS)
Active and inactive are the calls of the source. Rule for the calls: active = hit-call score of the fitted dose curve at least 0.9, where 1 is the maximum; inactive = score below 0.9.

Assay: ATG_NRF2_ARE_CIS: Attagene CIS-FACTORIAL HepG2 Assay for human Nuclear Factor Erythroid 2 Related Factor 2 (NFR2) response to Antioxidant Response Elements (ARE) (AID 2282992)
Details: HepG2 Attagene ARE/NRF2 reporter, transcription factor activity; actives raise or lower the signal
Description: ATG_CIS is a cell-based, multiplexed-readout assay that uses HepG2, a human liver cell line, with measurements taken at 24 hours after chemical dosing in a 24-well plate.ATG_NRF2_ARE_CIS is one of 52 assay component(s) measured or calculated from the ATG_CIS assay. It is designed to make measurements of mRNA induction, a form of inducible reporter, as detected with fluorescence intensity signals by Reverse transcription polymerase chain reaction (RT-PCR) and Capillary electrophoresis technology.Data from the assay component ATG_NRF2_ARE_CIS was analyzed into 1 assay endpoint. This assay endpoint, ATG_NRF2_ARE_CIS, was analyzed with bidirectional fitting relative to DMSO as the negative control and baseline of activity. Using a type of inducible reporter, measures of mRNA for gain or loss-of-signal activity can be used to understand the reporter gene at the transcription factor-level as they relate to the gene NFE2L2. Furthermore, this assay endpoint can be referred to as a primary readout, because this assay has produced multiple assay endpoints where this one serves a reporter gene function. To generalize the intended target to other relatable targets, this assay endpoint is annotated to the dna binding intended target family, where the subfamily is basic leucine zipper.
Human liver HepG2 cells are transiently transfected with multiple reporter transcription units (MRTUs) in 6-well plates using FuGene 6 reagent (Roche; 3 ml FuGene/1 mg DNA). The MRTU constructs are regulated by a cis-regulating element (promoter). […] A major difference between the CIS and TRANS system is that in CIS activities of endogenous TFs are measured, whereas the TRANS assay evaluates changes in activities of exogenous, chimeric NR-Gal4 proteins. […] At the end of 24 hour incubation, total RNA was isolated using TriZol reagent (Invitrogen). The isolated RNA is then reverse-transcribed using oligo(dT) primer and Mo-MLV reverse transcriptase (Invitrogen) with DNAse I (Ambion) treatment for 30 min. The one-tenth of the produced cDNA was amplified by PCR using Taq DNA polymerase (Invitrogen) and two reporter sequence-specific primers. The PCR products were fluorescently labeled by primer extension with 6-arboxyfluorescein (6-FAM) 5'-labeled reporter sequence-specific primer (2 min at 95 C, 20 s at 68 C and 10 min at 72 C) and these products were digested with 5U of HpaI (New England Biolabs) for 2h at 37 C. The fragments were purified using Qiaquick PCR columns (Qiagen), analyzed on an ABI 3130xL genetic analyzer (Applied Biosystems) with peak positions identified by using a set of X-rhodamine (ROX)-labeled MapMarker1000 molecular weight standards (BioVentures). The raw capillary electrophoresis data was processed using Attagraph software (Attagene).

Structure (SMILES) | AC50 | outcome
CN(C)c1ccc(C(c2ccccc2)c2ccc(N(C)C)cc2)cc1 | 68.1 µM (active) | –
CCCCn1cc[n+](C)c1 | – | inactive
c1cc[c]([Bi]([c]2ccccc2)[c]2ccccc2)cc1 | 48.9 µM (active) | –
NC(=O)c1ccc(N)cc1 | – | inactive
Nc1ccc(S(=O)(=O)Nc2cnc3ccccc3n2)cc1 | – | inactive
CCCCNC(N)=O | – | inactive
[O-][n+]1ccc(Cl)cc1 | – | inactive
Cc1cc2nc3c(=O)[nH]c(=O)nc-3n(C[C@H](O)[C@H](O)[C@H](O)CO)c2cc1C | – | inactive
CCCCCCOC(=O)CCCCCCCC(=O)OCCCCCC | – | inactive
c1ccc(CNc2ncnc3nc[nH]c23)cc1 | – | inactive
Clc1ccc(Sc2cc(Cl)c(Cl)cc2Cl)cc1 | – | inactive
CCC(=O)OCc1ccc(OC)cc1 | – | inactive
CC[N+](CC)(CC(=O)Nc1c(C)cccc1C)Cc1ccccc1 | – | inactive
COC(=O)[C@]1(C)CCC[C@@]2(C)[C@H]1CC=C1C=C(C(C)C)CC[C@@H]12 | 32.2 µM (active) | –
OCCc1ccccn1 | – | inactive
CCOC(=O)CC(=O)OCC | – | inactive
CCCCCC1CCCC(=O)O1 (stereo not given) | – | inactive
NC(=O)c1ccc([N+](=O)[O-])cc1Cl | – | inactive
C=C(C)C(=O)OCC1CCCO1 (stereo not given) | – | inactive
CCCC(=O)OC/C=C(\C)CCC=C(C)C | – | inactive

Structure (SMILES) | AC50 | outcome
CN1CCCC1 | 26.2 µM (active) | –
COC(=O)/C=C\C(=O)OC | 10.5 µM (active) | –
CC(C)=CCOC(=O)c1ccccc1 | – | inactive
O=C(C1CCCCC1)N1CC(=O)N2CCc3ccccc3C2C1 (stereo not given) | – | inactive
Cc1ccnc(N)c1 | 66.8 µM (active) | –
O=C1NC(=O)C2CC=CCC12 (stereo not given) | – | inactive
CC/C=C/CCO | – | inactive
CCOC(=O)c1ccccc1 | – | inactive
CCCCCCC1CCC(=O)O1 (stereo not given) | – | inactive
Brc1ccc(Oc2ccc(Br)cc2)cc1 | 66.4 µM (active) | –
CC1=CCCC(C)(C)C12CCC(C)O2 (stereo not given) | 17.5 µM (active) | –
COC(=O)CCSCCC(=O)OC | – | inactive
C[C@H]1C[C@H]2[C@@H]3CCC4=CC(=O)C=C[C@]4(C)[C@@]3(F)[C@@H](O)C[C@]2(C)[C@@]1(O)C(=O)CO | 100 µM (active) | –
O=C(OCc1ccccc1)c1ccccc1 | – | inactive
COc1cccc(OC)c1C(=O)O | – | inactive
Cc1cc(O)cc(C)c1Cl | 22.5 µM (active) | –
COCCCN | – | inactive
Oc1cccc2ccccc12 | 4.38 µM (active) | –
C=CN1CCCCCC1=O | – | inactive
Cc1cccnc1 | – | inactive
